Results as given in the supplement of paper PMC3334620.
Whole data set: some 33,000 sequences, median “E-score (-0.5 to 0.5)” near -0.053, cut for the highest 2% near 0.37. The list comes from a sample in which the highest values are over-represented; it also holds similar and randomly drawn sequences.

Target: Hap1 (UniProt P0CE41)
Assay: PBM E-score (8-mer binding enrichment) (E-score (-0.5 to 0.5)); higher = stronger / more preferred TF binding
Settings: protein concentration: 200 nM; construct: GST-DNA-binding domain
Description: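 Universal 'all 10-mer' protein binding microarrays (Agilent AMADID 015681) probed with GST-tagged S. cerevisiae TFs (full-length or DBD) made by in vitro transcription/translation (PURExpress), about 100-200 nM. Bound TF was detected with fluorescent anti-GST. Each ungapped 8-mer (which stands for itself and its reverse complement) is scored by the PBM enrichment score (E-score), a modified Wilcoxon-Mann-Whitney statistic from -0.5 to +0.5, computed with the Universal PBM Analysis Suite. Scale: above 0.35 generally sequence-specific binding.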

UniProt P0CE41, sequence (P0CE41 whole entry): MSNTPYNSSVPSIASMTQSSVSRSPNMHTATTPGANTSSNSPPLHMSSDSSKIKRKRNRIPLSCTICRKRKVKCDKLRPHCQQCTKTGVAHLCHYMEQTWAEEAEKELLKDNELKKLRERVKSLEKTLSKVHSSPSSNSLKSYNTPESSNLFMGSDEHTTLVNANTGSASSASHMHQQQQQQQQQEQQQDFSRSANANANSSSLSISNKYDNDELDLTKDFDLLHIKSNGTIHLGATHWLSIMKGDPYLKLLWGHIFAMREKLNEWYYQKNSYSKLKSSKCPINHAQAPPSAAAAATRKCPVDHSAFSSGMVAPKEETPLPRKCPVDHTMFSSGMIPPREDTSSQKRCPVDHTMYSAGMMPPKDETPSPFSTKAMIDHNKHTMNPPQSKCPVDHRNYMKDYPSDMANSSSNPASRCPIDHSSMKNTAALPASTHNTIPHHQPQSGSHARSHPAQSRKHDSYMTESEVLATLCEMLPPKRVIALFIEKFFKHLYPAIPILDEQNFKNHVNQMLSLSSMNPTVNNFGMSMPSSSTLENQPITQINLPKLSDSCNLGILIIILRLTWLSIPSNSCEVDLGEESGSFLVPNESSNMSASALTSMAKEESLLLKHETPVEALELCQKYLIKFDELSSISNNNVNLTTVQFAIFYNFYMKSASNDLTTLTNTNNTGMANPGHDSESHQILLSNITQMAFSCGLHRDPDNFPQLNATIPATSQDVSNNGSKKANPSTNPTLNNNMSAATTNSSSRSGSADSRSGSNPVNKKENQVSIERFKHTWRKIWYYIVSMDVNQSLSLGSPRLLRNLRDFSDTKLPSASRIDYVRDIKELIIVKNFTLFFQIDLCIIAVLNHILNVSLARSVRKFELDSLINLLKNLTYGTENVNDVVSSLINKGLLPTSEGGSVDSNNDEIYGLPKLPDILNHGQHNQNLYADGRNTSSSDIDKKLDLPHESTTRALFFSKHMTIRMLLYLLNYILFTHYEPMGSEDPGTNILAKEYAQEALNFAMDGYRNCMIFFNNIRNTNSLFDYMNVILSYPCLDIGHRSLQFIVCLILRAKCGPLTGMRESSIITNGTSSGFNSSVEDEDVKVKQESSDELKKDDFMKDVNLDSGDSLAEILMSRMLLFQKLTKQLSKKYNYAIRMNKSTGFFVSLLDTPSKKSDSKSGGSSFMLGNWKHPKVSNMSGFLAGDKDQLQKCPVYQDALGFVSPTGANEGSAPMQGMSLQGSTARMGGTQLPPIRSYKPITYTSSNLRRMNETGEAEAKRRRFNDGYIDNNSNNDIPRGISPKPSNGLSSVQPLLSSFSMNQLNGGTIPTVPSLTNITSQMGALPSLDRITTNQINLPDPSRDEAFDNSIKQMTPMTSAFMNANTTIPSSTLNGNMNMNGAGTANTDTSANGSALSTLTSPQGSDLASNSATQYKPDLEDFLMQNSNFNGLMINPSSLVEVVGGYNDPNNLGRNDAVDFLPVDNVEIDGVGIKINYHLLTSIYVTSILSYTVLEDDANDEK

Sequence	PBM E-score
CGCCGAAA	0.359
ACCTAGGC	-0.18
GGGACGGA	0.227
ATCGGACG	0.422
CATCTATC	-0.00973
CATCGGAG	0.292
CGCTACGA	0.111
AACCCGGA	0.371
GCGCAAAA	-0.00131
ACCGGCGA	0.39
GATATATC	0.373
GCGGAGAA	0.349
ATCCGGGC	0.364
CCGGACAC	0.351
AAAGGAGC	-0.141
ACCCGTAC	0.0493
CGCGCCGA	0.317
ACCGCACG	-0.0174
GGGCGGTA	0.315
AAACCCCC	0.0478
ATCGGCGA	0.357
GAGGAACC	-0.0105
CAGTCCGC	0.0912
ACCTGCCG	-0.0501
CTATCGTC	-0.0802

Sequence	PBM E-score
AGCGGCAA	0.0491
ACACTCAG	-0.208
AGAATTCT	0.108
AGCCTCCA	-0.219
ACGGACCC	0.278
AACTCCGT	0.447
CTACCGGA	0.412
ACCGATCT	0.274
ACTCGCAA	-0.231
GTCACGGA	0.371
ACGCAGAA	-0.0372
CGGCTACG	0.111
AACCCCCA	-0.217
AGAGTTAA	-0.105
ACCCTGTA	-0.0405
CAACTGGG	-0.122
CTCGGCCC	0.336
ACGCTTGG	-0.193
ACCTCGGC	0.377
GCGAAAGC	0.0298
AGAGGGCA	-0.162
ATCCGCAG	0.208
CGGCCGTC	0.277
ACAACTTC	0.00956
AAACCGGA	0.328

Sequence	PBM E-score
CACCAATC	-0.0582
GGGTGTTA	0.0847
CGCCGAAC	0.344
AAAGTAAG	-0.163
CCGATGTC	0.295
CTATATCC	0.202
CCATCGGC	0.174
ATATCGGA	0.439
GGGGCGAA	0.127
CCGGCGGA	0.421
AATCCGGG	0.409
GCCCCGAA	0.333
CAACCTTC	-0.0289
CCCGGCAA	0.401
GGATATCC	0.236
AGATGGCT	-0.0974
ACCGACGG	0.38
AGCAATAT	-0.105
ACCAGACC	0.0586
CTTTCGGC	0.348
AACCGGCC	0.344
CGTCGGAA	0.306
AGCATCCG	0.215
CCCGATAG	0.414
AACGCCGA	0.447

Sequence	PBM E-score
GCCCTCGC	-0.0401
AACTCCAA	-0.0924
GATCTGCC	0.03
TCTCCACA	-0.243
CCTCCGGA	0.418
TAACGGAA	0.375
GCCGGAGA	0.372
GGATCCAC	0.059
AGTCCGTG	0.299
TTCCGAAA	0.363
CATCGAGG	-0.23
CCAAGCTA	-0.112
ATCCGAGA	0.346
GACCGAAA	0.385
GAAACGTC	-0.0511
ATCCGCAT	0.289
TAAGAATA	-0.141
GACCGGAA	0.361
GGTCCGCA	0.3
ACATCCGC	0.347
GCCGGACA	0.423
AAGACCGT	0.0453
AGGACCGA	0.311
CGGGAGAC	0.216
ACGGATTA	0.142

Sequence	PBM E-score
AGGACCTA	0.095
AGACTGAT	-0.159
GTCCGGTA	0.419
AAGGGTCA	-0.124
AAAAGGTT	-0.211
CCGGCGGC	0.364
AACGCCGT	0.273
ATCCCGGA	0.36
ACTCCCGA	0.2
GCAGCGGC	-0.00312
GGCCGAAA	0.405
ACGGGGAC	0.159
CTCTGTCA	-0.296
GCCTCGGA	0.331
CCGACGGA	0.386
CGGACGAC	0.371
AAATTCCC	0.145
AGGACGTA	0.00968
ACGAGCGC	-0.00987
AAGTTAGG	-0.0844
CTACCAGC	-0.319
ACGAAAAC	0.124
AAGCCGAT	0.399
CCGGATAC	0.323
CCGAAAGA	0.319

Sequence	PBM E-score
TCCGGCGA	0.362
ATATCTCC	0.437
AAACCCCG	0.438
ATCTCGGA	0.385
AACAGCTT	-0.106
GAGGAGAC	-0.0943
AACTCCCG	0.333
CATCTCCG	0.435
TGGAATAA	-0.128
CGGTCATC	0.192
ACGGCCAA	0.166
AGGTCCAG	-0.0779
CAGGACGC	-0.246
ATTATCCA	-0.0526
ACAAAAGC	0.0095
ATGGAGTC	-0.104
CACAGTCA	-0.284
CGGTAATA	0.408
ATGTACTA	-0.14
ACGCTCGC	-0.123
ATCCGACA	0.305
ATTCCGTC	0.213
CATGGGTC	-0.168
AGCCGATG	0.233
CAGCTACA	-0.156

Sequence	PBM E-score
CGGTTAAC	0.203
ATTTTCGG	0.396
ATCCGAAG	0.326
AGCAACTA	-0.0755
GGGGCATA	0.0612
GCCGCACA	-0.0419
CGTCGGAC	0.338
ATTGACCC	-0.0115
AGATCCCG	0.283
CCGAGAAA	0.4
GACGGACC	0.285
AAGCCCGC	0.337
CTTAGGAC	-0.283
TAGCACTA	-0.326
GAGCTGCA	-0.00591
ATATTTCC	0.427
AATCTCGT	0.0299
ATCAGTGC	-0.212
CGGTGTTA	0.465
ACACCCGA	0.305
AGTTTCTA	-0.167
CCCCGGAA	0.272
GCCGGGAA	0.326
AACTGCTT	-0.134
GAGCGCGA	0.0945

Sequence	PBM E-score
AGGCCGAT	0.327
ATGCCGGC	0.287
CCGGAAAG	0.307
GTACTGTA	-0.119
ATTCCCGG	0.395
CACTCGGC	0.374
TCCCCGAA	0.335
GCGGACCA	0.31
CATAAGAC	0.0262
AGTCGGTA	0.0714
GAACCATA	-0.0291
CCGTCAAA	0.114
TCTCCGAA	0.429
ATTCGGCC	0.375
GGGCTACA	-0.0843
AGAGGGGA	-0.0354
AGGACATA	-0.187
GCTTGACA	-0.139
GCGGACCC	0.266
ATTGCCGA	0.375
GCGTTGTA	-0.0982
CGCCCGTA	0.142
ATAACGGG	0.228
CCTGGAGC	-0.197
CACCGGCC	0.313

Sequence	PBM E-score
ATAGCCCG	0.173
ATCGGCGG	0.408
CCATTAGG	-0.215
CACGGACG	0.331
AATGCCGT	0.334
AACCGGGA	0.193
TGGCCGAA	0.261
TCCCGGCA	0.277
ATGCGCTA	-0.0961
CGGCGCCG	0.406
CGGATCCC	0.28
CCCGAGGA	0.192
ACCATGCG	-0.0491
ATACCGTC	0.0985
CGATTTAA	0.0314
CCGATACG	0.42
AGATATCC	0.192
GCGATATA	0.24
TCGAAAAA	0.0162
AAGCCGGA	0.413
CATAGCCA	-0.139
CGGCTGAC	0.192
ATCCGGCC	0.412
ATAGCCTA	-0.189
ACCGGGGG	0.379

Sequence	PBM E-score
CTCCCGGA	0.376
AATCCGGC	0.37
CGCGATAG	0.2
TATTCCGA	0.357
TCCCCGCA	0.303
CAATTCGG	0.267
GCCCCATA	-0.00491
GCCGGACC	0.341
CCGATATC	0.458
CCGGGCAA	0.322
CTAACGGC	0.184
CAATTTGC	-0.103
GCCTGCTA	-0.152
CATAGAAG	-0.0619
AATGATCA	-0.179
TATCCGCA	0.253
CGGCTTAG	0.229
TCTGTCCA	0.00731
GCCCGAAC	0.298
AGCCCGGA	0.39
GGTCCTAC	-0.0458
ACGGACCG	0.328
ACCGGCGC	0.267
GACGCACC	-0.118
GCCCGGCC	0.329

Sequence	PBM E-score
CCGTCCGC	0.231
GCACAGAC	0.0195
AACACCGT	0.245
ATGCCTTG	-0.2
CGCCGCGA	0.213
ATTTCCGA	0.432
AATGTCCT	-0.144
CATCTTTC	-0.224
CTGGTCAC	-0.325
AAAACCCC	0.187
CGTCCGTA	0.309
ATGCCTAA	-0.21
CCCGGTAA	0.387
ACTCAGGA	-0.123
ACCCGCCA	-0.0193
AAACCCGG	0.454
ACCGGGGA	0.284
AGTTCTTA	0.0534
AGCGGAGG	0.158
AAAAGCCT	-0.221
AGGACTTC	-0.152
GGCTGCTA	-0.0615
AACGTCCG	0.371
CCCCCGAG	0.308
CCGATCGA	0.325

Sequence	PBM E-score
CAATCCGG	0.375
CAGCGGAG	0.245
ACGGCGGA	0.273
CCCGGAGA	0.428
GCCCGGGA	0.316
CGAGCAAG	-0.182
TCCGCCGA	0.425
CAGATAGG	-0.142
AATCCTAT	0.204
CCTCGGCC	0.346
AAACCACG	-0.0117
ATACCCTG	-0.0146
ATACTCCG	0.407
GCCGGCGA	0.364
AAAGCCGT	0.322
GGCTAAAA	0.0064
ACGGACAT	0.421
CGAGGAGC	0.0181
ATTCCGCC	0.295
AAAGAAGA	-0.0993
ATCGGAGA	0.415
CCACCGGC	0.233
CCGTAGCG	0.27
ATCAGAGC	-0.0942
TAAAGGCA	-0.0704

Sequence	PBM E-score
CGTTCGGA	0.412
GACCGACA	0.359
CCTGAGAA	-0.253
ACCTTGAG	-0.113
GGGAGTAA	0.147
AGCGGGCG	0.222
ACGCTCGA	-0.125
AGGGGTTA	-0.0702
CTCCTCAC	-0.186
GCCCGGAC	0.401
CGGAAGTC	0.305
AAAACCGC	0.109
ACGGAAAT	0.432
CCCGGAAA	0.411
GTTCCTGA	-0.242
CGACACGA	0.0811
CCCGGCTA	0.344
CGGAAATA	0.487
ATAGTAGC	0.0136
AAAATCCC	0.0176
AATTCCGA	0.43
ACTAGTCA	-0.241
ATTCCGTA	0.259
ATACCGTA	0.092
GCTAGGGA	-0.228

Sequence	PBM E-score
CCTTCGGC	0.27
GGGACCGA	0.329
CCGGCCGC	0.299
ACAAACGA	-0.145
GCGTTGCA	0.0308
AGTGAGCA	-0.28
ACTAGACA	-0.0952
ACGGTATC	0.113
CTCGAAGA	-0.152
AGGGTTAA	-0.259
AATTCGGG	0.287
GCCATACC	0.0518
AGATTATA	-0.0616
AATTGTGG	-0.245
ACTCCGTA	0.244
ACGATACG	-0.263
TATATTGA	0.0255
TACCGAGA	0.209
CCCGGGTC	0.386
